# PMC7862700, “An all-to-all approach to the identification of sequence-specific readers for epigenetic DNA modifications on cytosine”
# Columns and labels:
# Experiment in all cases: DAPPL (digital affinity profiling via proximity ligation, sequencing); 10 mM Tris-HCl pH 7.5, 50 mM NaCl, 1 mM DTT, 4% glycerol, room temperature, 30 min; GST-TFs on glutathione beads, 16-mer random dsDNA library, 0.1% formaldehyde crosslink after washing; high values mean tight binding
# Settings in all cases: protein: recombinant; tags: N-terminal GST; dsDNA, one strand shown
# ERF = target: T1, ERF (Homo sapiens, UniProt P50548 1-548)
# T1 sequence: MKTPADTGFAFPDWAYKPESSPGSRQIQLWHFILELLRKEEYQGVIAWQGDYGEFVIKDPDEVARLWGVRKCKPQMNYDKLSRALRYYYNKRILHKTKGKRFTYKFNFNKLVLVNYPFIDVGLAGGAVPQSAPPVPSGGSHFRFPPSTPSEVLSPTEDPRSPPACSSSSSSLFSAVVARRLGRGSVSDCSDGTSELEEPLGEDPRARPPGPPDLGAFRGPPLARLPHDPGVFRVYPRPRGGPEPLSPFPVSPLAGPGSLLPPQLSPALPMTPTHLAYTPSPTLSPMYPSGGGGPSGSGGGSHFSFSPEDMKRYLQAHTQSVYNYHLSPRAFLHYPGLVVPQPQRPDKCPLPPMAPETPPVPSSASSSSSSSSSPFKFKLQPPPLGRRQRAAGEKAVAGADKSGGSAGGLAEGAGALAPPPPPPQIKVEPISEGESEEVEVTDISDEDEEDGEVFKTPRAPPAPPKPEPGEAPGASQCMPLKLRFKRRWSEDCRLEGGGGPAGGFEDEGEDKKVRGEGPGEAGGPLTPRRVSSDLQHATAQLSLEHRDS
# In short: (§1)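 Binding signal is given per hexamer as its read frequency for a factor divided by its frequency in the tag-only sample. GST-fused human transcription factors were expressed in yeast, captured on glutathione beads, barcoded with DNA and pooled with that sample, then incubated with 200 nmole of a 16-mer random double-stranded DNA library in Tris/NaCl/DTT/glycerol buffer for 30 min at room temperature. The pools were then washed, crosslinked, proximity-ligated, amplified by PCR and sequenced on an Illumina NextSeq500.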
# ETV3L = target: T2, ETV3L (Homo sapiens, UniProt Q6ZN32 1-361)
# T2 sequence: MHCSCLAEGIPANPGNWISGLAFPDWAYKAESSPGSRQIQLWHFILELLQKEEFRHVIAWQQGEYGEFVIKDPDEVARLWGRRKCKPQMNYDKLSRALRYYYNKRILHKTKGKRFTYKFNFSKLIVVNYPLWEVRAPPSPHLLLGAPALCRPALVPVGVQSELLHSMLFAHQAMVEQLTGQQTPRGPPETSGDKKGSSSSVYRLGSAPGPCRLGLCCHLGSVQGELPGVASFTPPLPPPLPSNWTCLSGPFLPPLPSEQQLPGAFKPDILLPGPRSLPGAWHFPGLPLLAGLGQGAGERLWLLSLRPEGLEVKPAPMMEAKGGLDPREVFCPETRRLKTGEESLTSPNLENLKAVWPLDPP
# In short: as §1
# ETS2 = target: T3, ETS2 (Homo sapiens, UniProt P15036 1-469)
# T3 sequence: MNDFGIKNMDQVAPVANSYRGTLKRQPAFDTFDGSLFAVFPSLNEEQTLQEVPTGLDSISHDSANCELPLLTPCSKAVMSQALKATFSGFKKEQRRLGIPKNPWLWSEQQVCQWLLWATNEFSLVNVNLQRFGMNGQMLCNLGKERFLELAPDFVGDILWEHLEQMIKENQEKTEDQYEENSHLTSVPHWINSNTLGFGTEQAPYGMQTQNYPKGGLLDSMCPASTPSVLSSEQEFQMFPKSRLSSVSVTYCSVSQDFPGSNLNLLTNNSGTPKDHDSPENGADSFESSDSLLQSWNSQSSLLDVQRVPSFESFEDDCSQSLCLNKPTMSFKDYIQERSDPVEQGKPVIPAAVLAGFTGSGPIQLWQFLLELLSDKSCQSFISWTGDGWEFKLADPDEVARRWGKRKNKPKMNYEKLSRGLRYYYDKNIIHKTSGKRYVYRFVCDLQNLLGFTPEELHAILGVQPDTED
# In short: as §1
# SPDEF = target: T4, SPDEF (Homo sapiens, UniProt O95238 1-335)
# T4 sequence: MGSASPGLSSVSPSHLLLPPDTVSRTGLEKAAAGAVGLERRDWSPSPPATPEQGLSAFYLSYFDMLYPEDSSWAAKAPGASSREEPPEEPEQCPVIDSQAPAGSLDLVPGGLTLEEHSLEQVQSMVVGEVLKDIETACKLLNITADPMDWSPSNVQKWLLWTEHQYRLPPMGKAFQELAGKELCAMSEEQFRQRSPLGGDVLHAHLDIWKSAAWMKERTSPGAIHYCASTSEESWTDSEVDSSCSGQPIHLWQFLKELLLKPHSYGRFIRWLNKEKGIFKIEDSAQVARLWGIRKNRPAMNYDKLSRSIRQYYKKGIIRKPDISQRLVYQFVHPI
# In short: as §1
# ETV7 = target: T5, ETV7 (Homo sapiens, UniProt Q9Y603 1-341)
# T5 sequence: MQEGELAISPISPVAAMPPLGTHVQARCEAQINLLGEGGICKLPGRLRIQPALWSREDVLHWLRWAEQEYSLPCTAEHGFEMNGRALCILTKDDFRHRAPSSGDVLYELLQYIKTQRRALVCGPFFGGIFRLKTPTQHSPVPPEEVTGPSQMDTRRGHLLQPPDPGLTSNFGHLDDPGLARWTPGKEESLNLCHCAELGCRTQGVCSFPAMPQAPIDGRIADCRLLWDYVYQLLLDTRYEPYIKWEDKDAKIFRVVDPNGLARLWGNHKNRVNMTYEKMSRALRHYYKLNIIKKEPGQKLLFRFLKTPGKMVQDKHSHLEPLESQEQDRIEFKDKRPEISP
# In short: as §1
# ELF5 = target: T6, ELF5 (Homo sapiens, UniProt Q9UKW6-2 1-255)
# T6 sequence: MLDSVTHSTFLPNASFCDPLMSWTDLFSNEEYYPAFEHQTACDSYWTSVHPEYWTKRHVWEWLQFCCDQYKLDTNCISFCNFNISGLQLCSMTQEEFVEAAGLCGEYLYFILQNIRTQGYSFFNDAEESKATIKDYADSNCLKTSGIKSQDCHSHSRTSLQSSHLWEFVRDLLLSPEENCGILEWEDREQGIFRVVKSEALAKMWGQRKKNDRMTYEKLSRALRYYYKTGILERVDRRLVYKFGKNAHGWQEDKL
# In short: as §1
# ETV3 = target: T7, ETV3 (Homo sapiens, UniProt P41162-2 1-143)
# T7 sequence: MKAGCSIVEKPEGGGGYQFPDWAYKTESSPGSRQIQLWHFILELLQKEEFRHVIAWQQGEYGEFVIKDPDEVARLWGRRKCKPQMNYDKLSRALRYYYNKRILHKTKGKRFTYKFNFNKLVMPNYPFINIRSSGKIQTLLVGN
# In short: as §1
# ETV6 = ETV6 (Homo sapiens, UniProt P41212 1-452)
# Chain of ETV6 (P41212 whole entry): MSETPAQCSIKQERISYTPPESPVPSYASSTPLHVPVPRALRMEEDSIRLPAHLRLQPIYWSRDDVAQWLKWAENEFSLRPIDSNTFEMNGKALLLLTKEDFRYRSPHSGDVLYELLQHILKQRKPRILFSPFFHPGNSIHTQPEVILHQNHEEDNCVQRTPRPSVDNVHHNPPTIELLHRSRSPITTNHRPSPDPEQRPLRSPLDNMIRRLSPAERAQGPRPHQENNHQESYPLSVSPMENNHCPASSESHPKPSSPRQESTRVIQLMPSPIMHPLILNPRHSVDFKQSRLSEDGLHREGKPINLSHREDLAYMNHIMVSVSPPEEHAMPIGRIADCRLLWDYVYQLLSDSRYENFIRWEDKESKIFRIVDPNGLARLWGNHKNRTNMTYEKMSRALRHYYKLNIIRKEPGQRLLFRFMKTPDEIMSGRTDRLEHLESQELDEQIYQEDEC
# In short: as §1
sequence,measurement,setting,value
GTATTC,binding signal,ERF,"1.29 fold enrichment (6-mer frequency, TF over GST control)"
same,binding signal,ETV3L,"1.25 fold enrichment (6-mer frequency, TF over GST control)"
same,binding signal,ETS2,"1.33 fold enrichment (6-mer frequency, TF over GST control)"
same,binding signal,SPDEF,"1.21 fold enrichment (6-mer frequency, TF over GST control)"
same,binding signal,ETV7,"1.34 fold enrichment (6-mer frequency, TF over GST control)"
same,binding signal,ELF5,"1.31 fold enrichment (6-mer frequency, TF over GST control)"
same,binding signal,ETV3,"1.34 fold enrichment (6-mer frequency, TF over GST control)"
same,binding signal,ETV6,"1.28 fold enrichment (6-mer frequency, TF over GST control)"
GTAATC,binding signal,ERF,"1.08 fold enrichment (6-mer frequency, TF over GST control)"
same,binding signal,ETV3L,"1.12 fold enrichment (6-mer frequency, TF over GST control)"
same,binding signal,ETS2,"1.16 fold enrichment (6-mer frequency, TF over GST control)"
same,binding signal,SPDEF,"1.12 fold enrichment (6-mer frequency, TF over GST control)"
same,binding signal,ETV7,"1.17 fold enrichment (6-mer frequency, TF over GST control)"
same,binding signal,ELF5,"1.18 fold enrichment (6-mer frequency, TF over GST control)"
same,binding signal,ETV3,"1.1 fold enrichment (6-mer frequency, TF over GST control)"
same,binding signal,ETV6,"1.2 fold enrichment (6-mer frequency, TF over GST control)"
ACAAGC,binding signal,ERF,"1.15 fold enrichment (6-mer frequency, TF over GST control)"
same,binding signal,ETV3L,"1.11 fold enrichment (6-mer frequency, TF over GST control)"
same,binding signal,ETS2,"1.18 fold enrichment (6-mer frequency, TF over GST control)"
same,binding signal,SPDEF,"1 fold enrichment (6-mer frequency, TF over GST control)"
same,binding signal,ETV7,"1.01 fold enrichment (6-mer frequency, TF over GST control)"
same,binding signal,ELF5,"1.02 fold enrichment (6-mer frequency, TF over GST control)"
same,binding signal,ETV3,"1.13 fold enrichment (6-mer frequency, TF over GST control)"
same,binding signal,ETV6,"1.09 fold enrichment (6-mer frequency, TF over GST control)"
AAAGTT,binding signal,ERF,"1.08 fold enrichment (6-mer frequency, TF over GST control)"
same,binding signal,ETV3L,"1.13 fold enrichment (6-mer frequency, TF over GST control)"
same,binding signal,ETS2,"1.09 fold enrichment (6-mer frequency, TF over GST control)"
same,binding signal,SPDEF,"1.01 fold enrichment (6-mer frequency, TF over GST control)"
same,binding signal,ETV7,"1.15 fold enrichment (6-mer frequency, TF over GST control)"
same,binding signal,ELF5,"1.08 fold enrichment (6-mer frequency, TF over GST control)"
same,binding signal,ETV3,"1.09 fold enrichment (6-mer frequency, TF over GST control)"
same,binding signal,ETV6,"1.06 fold enrichment (6-mer frequency, TF over GST control)"
CAACCC,binding signal,ERF,"1.22 fold enrichment (6-mer frequency, TF over GST control)"
same,binding signal,ETV3L,"1.25 fold enrichment (6-mer frequency, TF over GST control)"
same,binding signal,ETS2,"1.28 fold enrichment (6-mer frequency, TF over GST control)"
same,binding signal,SPDEF,"1.2 fold enrichment (6-mer frequency, TF over GST control)"
same,binding signal,ETV7,"1.15 fold enrichment (6-mer frequency, TF over GST control)"
same,binding signal,ELF5,"1.2 fold enrichment (6-mer frequency, TF over GST control)"
same,binding signal,ETV3,"1.27 fold enrichment (6-mer frequency, TF over GST control)"
same,binding signal,ETV6,"1.22 fold enrichment (6-mer frequency, TF over GST control)"
ACATTG,binding signal,ERF,"1.26 fold enrichment (6-mer frequency, TF over GST control)"
same,binding signal,ETV3L,"1.18 fold enrichment (6-mer frequency, TF over GST control)"
same,binding signal,ETS2,"1.17 fold enrichment (6-mer frequency, TF over GST control)"
same,binding signal,SPDEF,"1.12 fold enrichment (6-mer frequency, TF over GST control)"
same,binding signal,ETV7,"1.2 fold enrichment (6-mer frequency, TF over GST control)"
same,binding signal,ELF5,"1.07 fold enrichment (6-mer frequency, TF over GST control)"
same,binding signal,ETV3,"1.1 fold enrichment (6-mer frequency, TF over GST control)"
same,binding signal,ETV6,"1.21 fold enrichment (6-mer frequency, TF over GST control)"
GAATCC,binding signal,ERF,"1.12 fold enrichment (6-mer frequency, TF over GST control)"
same,binding signal,ETV3L,"1.11 fold enrichment (6-mer frequency, TF over GST control)"
same,binding signal,ETS2,"1.13 fold enrichment (6-mer frequency, TF over GST control)"
same,binding signal,SPDEF,"1.54 fold enrichment (6-mer frequency, TF over GST control)"
same,binding signal,ETV7,"1.18 fold enrichment (6-mer frequency, TF over GST control)"
same,binding signal,ELF5,"1.03 fold enrichment (6-mer frequency, TF over GST control)"
same,binding signal,ETV3,"1.14 fold enrichment (6-mer frequency, TF over GST control)"
same,binding signal,ETV6,"1.08 fold enrichment (6-mer frequency, TF over GST control)"
